The values below come from PubChem BioAssay AID651808 (Broad Institute, 2012).

Inconclusive results are not listed. Activity calls are given as the source filed them. No rule for the calls is given here.

The test in a line: dose response, DH231 delta cqsS, luminescence, dry powder (AID 651808). Conditions: V. cholerae DH231 delta cqsS, luxCDABE luminescence, 6 h, stronger effect = higher value.

As for `CCn1nnc(NCc2ccc(C)cc2)n1`, the max activity (light induction) (at 0.35 µM, test 2) is 39.1% (inactive).

For the compound `CC(C)c1ccc(CNc2nnnn2C)cc1`, the max activity (light induction) (measured here: test 1 replicate run, at 0.0042 µM, test 1) amounted to 39.1%. As for `CCCn1nnnc1NCc1ccccc1Cl`, the max activity (light induction) (measured here: test 1 replicate run, at 0.35 µM, test 1) amounted to 43.6%.
